Assay results taken from PubChem BioAssay (NCATS).
Several values for one entry are separate records, joined by “and”; a condition that tells them apart may be missing. Equal values may be shown once. Results filed as inconclusive are left out. Where a call stands in place of a potency, no number is given. Activity calls are given as the source filed them. Unless noted, calls follow the shape of the dose curve; as a rule, active = well fitted curve in the direction sought with a large enough effect; inconclusive = small, poorly fitted or top-dose-only effect, or another doubt; inactive = no such curve, though single readings can be large; an effect the other way counts as inactive or inconclusive. Residues, ends and D or L forms follow the SMILES beside them. *: point of attachment. Cbz = O=C(OCc1ccccc1)*; CH2Cl = ClC*

Tests used:
[1] = target: Aldehyde dehydrogenase, mitochondrial (Homo sapiens) (UniProt P05091); assay: qHTS for Inhibitors of the Aldehyde Dehydrogenase Family (ALDH2) Confirmatory screens (AID 2061303; active = well fitted inhibition curve with a large enough effect; title and protocol of this record describe different tests; also: nearly all actives have a fitted effect of over 45% in size; also: potency is read from the fitted curve at half-maximal effect); conditions: ALDH inhibition qHTS; series mostly up to 45.4 µM
[2] = qHTS for Inhibitors of the Aldehyde Dehydrogenase Family (ALDH1A2, ALDH1A3, ALDH2, ALDH3A1) (AID 2061307); conditions: ALDH inhibition qHTS; series mostly up to 50.3 µM; also: nearly all actives have a fitted effect of over 50% in size; as to potency: test system not described further here; potency is read from the fitted curve at half-maximal effect
[3] = target: Retinaldehyde dehydrogenase 3 (Homo sapiens) (UniProt P47895); assay: qHTS for Inhibitors of the Aldehyde Dehydrogenase Family (ALDH1A3) Confirmatory screens (AID 2061311); conditions: ALDH inhibition qHTS; series mostly up to 46 µM; also: nearly all actives have a fitted effect of over 60% in size; also: potency is read from the fitted curve at half-maximal effect
[4] = target: Retinal dehydrogenase 2 (Homo sapiens) (UniProt O94788); assay: qHTS for Inhibitors of the Aldehyde Dehydrogenase Family (ALDH1A2) Confirmation screens (AID 2061314); conditions: ALDH1A2 enzyme inhibition qHTS confirmation; series mostly up to 45.9 µM; also: nearly all actives have a fitted effect of over 65% in size; also: potency is read from the fitted curve at half-maximal effect
[5] = target: Retinaldehyde dehydrogenase 3 (Homo sapiens) (UniProt P47895); assay: qHTS for Inhibitors of the Aldehyde Dehydrogenase Family (ALDH1A3) Primary screen (AID 2061315); conditions: ALDH inhibition qHTS; series mostly up to 56 µM
[6] = target: Aldehyde dehydrogenase 1A1 (Homo sapiens) (UniProt P00352); assay: qHTS for Inhibitors of the Aldehyde Dehydrogenase Family (ALDH1A1) Confirmatory screens (AID 2061316); conditions: ALDH inhibition qHTS; series mostly up to 47.3 µM; also: nearly all actives have a fitted effect of over 65% in size; also: potency is read from the fitted curve at half-maximal effect
[7] = target: Aldehyde dehydrogenase, mitochondrial (Homo sapiens) (UniProt P05091); assay: qHTS for Inhibitors of the Aldehyde Dehydrogenase Family (ALDH2) Primary screen (AID 2061308); conditions: ALDH2 enzyme inhibition qHTS, 1536-well; series mostly up to 56 µM; also: nearly all actives have a fitted effect of over 55% in size

SMILES | Potency [1] | Potency [2] | Potency [3] | Potency [4] | Potency [5] | Potency [6] | Potency [7]
Cc1ccc(OCCn2c(CCNC(=O)c3ccccc3[N+](=O)[O-])nc3ccccc32)cc1 | inactive | inactive | inactive | inactive | inactive | – | –
COc1ccc(-n2ccnc(NCc3ccc(Cl)cc3)c2=O)cc1 | 14.1 µM (active) | inactive | inactive | inactive | – | – | –
Cc1ccc(-c2nn3c(C)nnc3s2)cc1NCc1ccc(-c2cccc(Cl)c2)o1 | 3.18 µM (active) | 3.57 µM (active) | 12.7 µM (active) | 12.7 µM (active) | inactive | 6.34 µM (active) | –
Cc1nc(SCC(=O)c2ccc(F)cc2)n[nH]1 | inactive | inactive | inactive | inactive | inactive | inactive | –
COc1ccc(-c2ccc(CNc3ccc(N4CCN(C(=O)OC(C)(C)C)CC4)cc3)o2)cc1 | 1.13 µM (active) | inactive | inactive | 11.3 µM (active) | inactive | 11.3 µM (active) | –
CC(C)(C)OC(=O)N1CCN(c2ccc(NCc3ccc(-c4ccccc4F)o3)cc2)CC1 | 1.27 µM (active) | 12.7 µM (active) | inactive | inactive | inactive | – | –
CC(C)C[C@H](NC(=O)CNC(=O)OCc1ccccc1)C(=O)N[C@@H](Cc1ccccc1)C(=O)CCl (Cbz-Gly-Leu-Phe-CH2Cl) | inactive | inactive | inactive | 8.96 µM (active) | inactive | inactive | –
N#Cc1c(-c2ccc(C(=O)c3ccc(O)cc3)cc2)no[n+]1[O-] | 10 µM (active) | 11.3 µM (active) | 15.8 µM (active) | 0.712 µM (active) | inactive | 12.7 µM (active) | –
CC(=O)N1CCN(c2ccc(NCc3ccc(-c4ccc(Br)cc4)o3)cc2)CC1 | 0.142 µM (active) | 2.01 µM (active) | 25.2 µM (active) | 2.52 µM (active) | inactive | 5.65 µM (active) | –
CCOc1cc(CNc2ccc(C(=O)O)cc2)ccc1OCc1ccccc1 | 2 µM (active) | inactive | 0.199 µM (active) | 2.57 µM (active) | – | 6.47 µM (active) | –
O=S(=O)(Nc1cc(O)cc2cccnc12)c1ccc(Br)s1 | inactive | inactive | inactive | 0.634 µM (active) | – | – | –
CC(=O)c1ccc(N2CCN(S(=O)(=O)c3ccc4c(c3)C(C)(C)C(=O)N4)CC2)cc1 | inactive | inactive | 5.01 µM (active) | inactive | – | inactive | –
NC(=O)C1CCN(c2nccc(-c3ccc4c(c3)OCCO4)n2)CC1 | 5.65 µM (active) | 7.98 µM (active) | 14.1 µM (active) | 14.2 µM (active) | inactive | 0.798 µM (active) | –
Cc1cccc(CNc2ccnc(-c3cccc4ccccc34)n2)c1 | inactive | inactive | inactive | inactive | inactive | inactive | –
CCc1ccc(-n2c(SCc3cccc(F)c3)nc3[nH]ncc3c2=O)cc1 | inactive | inactive | 15.8 µM (active) | inactive | – | 1.82 µM (active) | –
Cc1ccc(CSc2ccc3nnc(CCNS(=O)(=O)c4ccc(C)cc4)n3n2)cc1 | inactive | inactive | – | inactive | – | – | –
CCOc1ccc(NC(=O)C2CCN(c3cnn(Cc4ccccc4)c(=O)c3)C2)cc1 (stereo not given) | inactive | inactive | – | inactive | – | – | –
CC[C@H](CO)Nc1nc(Nc2cccc(-c3ccccn3)c2)c2ncn(C(C)C)c2n1 | inactive | inactive | inactive | – | inactive | – | –
Cc1cc(-c2nnc3n2CCCCC3)c(C)n1-c1ccccn1 | inactive | inactive | 14.2 µM (active) | – | inactive | – | –

SMILES | Potency [1] | Potency [2] | Potency [3] | Potency [4] | Potency [5] | Potency [6] | Potency [7]
Oc1ccc(CNc2cccnc2)c2cccnc12 | 10.1 µM (active) | 7.98 µM (active) | 4.49 µM (active) | 5.65 µM (active) | – | 4 µM (active) | –
O=c1[nH]c2ccc(NCc3ccc(-c4ccccc4F)o3)cc2[nH]1 | 0.576 µM (active) | 4.47 µM (active) | – | inactive | – | – | –
COc1ccc(S(=O)(=O)Nc2cccc(-c3ccc(N4CCCCCC4)nn3)c2)c(OC)c1 | 28.2 µM (active) | 28.2 µM (active) and 2.51 µM (active) | inactive | inactive | – | inactive | –
COc1cccc(-c2ccc(CNc3ccc(N4CCN(C(=O)OC(C)(C)C)CC4)cc3)o2)c1 | 11.3 µM (active) | 14.2 µM (active) | inactive | – | inactive | – | –
CCc1ccc(-n2c(=O)c3cccnc3n2CC(=O)Nc2cc(F)ccc2F)cc1 | inactive | inactive | – | inactive | – | – | –
O=C1c2ccccc2C(=O)N1c1cccc2ccncc12 | inactive | inactive | inactive | – | inactive | – | –
CCOc1ccc(NC(=O)Cn2c(Nc3cc(C)cc(C)c3)nc(C)cc2=O)cc1 | 15.8 µM (active) | inactive | inactive | – | – | inactive | –
COc1ccc(N2CCN(c3nc(C(=O)NCc4cccc(C)c4)cs3)CC2)cc1 | inactive | 2.51 µM (active) | inactive | inactive | – | inactive | –
O=C(Nc1cccc(C(F)(F)F)c1)c1cccc(C(=O)Nc2cccc(C(F)(F)F)c2)c1 | inactive | inactive | inactive | – | – | inactive | –
COc1ccc(Nc2ncc(C(=O)N3CCN(c4ccc(F)cc4)CC3)c3ccccc23)cc1 | inactive | 15.8 µM (active) | inactive | inactive | – | inactive | –
COc1cccc(-n2cc(C(=O)Nc3cccc(C(F)(F)F)c3)c3ccccc3c2=O)c1 | inactive | 11.2 µM (active) | – | inactive | – | – | –
O=C(Nc1cncc(-c2cccc3ccccc23)c1)c1cccs1 | inactive | 5.62 µM (active) | 20.1 µM (active) | – | inactive | – | –
N#Cc1ccc(-c2ccc(CNc3ccc(N4CCOCC4)cc3)o2)cc1 | 0.04 µM (active) | 0.565 µM (active) | 15.9 µM (active) | – | – | 7.98 µM (active) | –
COc1ccc(-c2nc3cccc(OC)c3c(=O)n2Cc2ccccc2)cc1COc1ccc(NC(C)=O)cc1 | 28.2 µM (active) | 2.01 µM (active) | 25.1 µM (active) | – | – | 12.7 µM (active) | –
O=c1c2ccccc2nc2sc(Nc3ccc(Sc4ccccc4)cc3)nn12 | inactive | 12.6 µM (active) | – | 4 µM (active) | inactive | – | –
Cc1cc(-c2nnc3n2CCCCC3)c(C)n1-c1cccc(C#N)c1 | inactive | inactive | – | inactive | inactive | – | –
O=S(=O)(NCCc1nnc2ccc(SCc3ccc(C(F)(F)F)cc3)nn12)c1ccccc1 | inactive | inactive | 25.1 µM (active) | inactive | – | inactive | –
O=Cc1ccc(-c2ccc3ncnc(NCc4cccs4)c3c2)o1 | 11.3 µM (active) | inactive | – | inactive | inactive | – | –
COc1ccc(-c2nc(CNS(=O)(=O)c3ccc(F)cc3)cs2)cc1 | 11.2 µM (active) | inactive | inactive | – | – | inactive | –

SMILES | Potency [1] | Potency [2] | Potency [3] | Potency [4] | Potency [5] | Potency [6] | Potency [7]
Cc1ccc(CCNc2ncnc3onc(-c4ccc(Cl)cc4)c23)cc1 | inactive | inactive | 4.47 µM (active) | inactive | – | inactive | –
CCc1ccc(CN2CCC(C(=O)Nc3ccc(Oc4cccnc4)cc3)CC2)o1 | 5.01 µM (active) | inactive | inactive | – | – | inactive | –
Cc1ccc2c(c1)-c1c(cnn1CC(=O)N1CCN(c3cccc(C(F)(F)F)c3)CC1)CO2 | inactive | 10 µM (active) | inactive | inactive | – | inactive | –
O=C(O)c1cccc(-n2[nH]c(-c3ccccc3)cc2=O)c1 | 11.2 µM (active) | 5.01 µM (active) | 15.8 µM (active) | 7.98 µM (active) | – | 25.1 µM (active) | –
COc1ccccc1-c1cc(C(=O)NCc2ccc(C(F)(F)F)cc2)c2cnn(C)c2n1 | inactive | inactive | 7.08 µM (active) | inactive | – | inactive | –
COc1cccc(-c2cc(C(=O)NCC(F)F)c3cnn(C)c3n2)c1 | inactive | inactive | 5.01 µM (active) | – | – | inactive | –
Cc1ccc(OCCn2c(CCNC(=O)c3ccc(N)cc3)nc3ccccc32)cc1 | 10.1 µM (active) | 0.896 µM (active) | – | 7.98 µM (active) | inactive | 3.18 µM (active) | –
CC(C)(C)OC(=O)N1CCN(c2ccc(NCc3ccc(-c4cccc([N+](=O)[O-])c4)o3)cc2)CC1 | 0.896 µM (active) | 4 µM (active) | inactive | – | inactive | 14.2 µM (active) | –
CN(CC(=O)Nc1ccc(N2CCOCC2)cc1)Cc1c(O)ccc2ccccc12 | 11.3 µM (active) | 2.83 µM (active) | 15.9 µM (active) | 10.1 µM (active) | – | 2.52 µM (active) | –
CC(C)(C)OC(=O)N1CCN(c2ccc(NCc3cccc(-c4ccc(C#N)cc4)n3)cc2)CC1 | 0.201 µM (active) | 0.142 µM (active) | inactive | – | inactive | 8.96 µM (active) | –
COc1ccc2c(c1)CCc1sc(NC(=O)c3ccc(Cl)cc3)nc1-2 | 15.8 µM (active) | 3.24 µM (active) | 16.2 µM (active) | – | – | 4.58 µM (active) | –
COc1cc(NC(=S)N2CCN(c3cccc(C(F)(F)F)c3)CC2)nc2ccccc12 | 25.1 µM (active) | inactive | – | 7.94 µM (active) | inactive | – | –
O=C(O)c1ccccc1SC1=NS(=O)(=O)c2ccccc21 | inactive | inactive | – | inactive | inactive | inactive | –
COc1ccc(CC(=O)Nc2c(C(=O)N3CCN(c4ccccc4)CC3)oc3ccccc23)cc1OC | inactive | inactive | – | inactive | – | – | –
CC(=O)Nc1ccc(Nc2nc3c(S(=O)(=O)c4cccc(Cl)c4)nnn3c3ccsc23)cc1 | inactive | inactive | 28.2 µM (active) | inactive | – | inactive | –
COc1cccc(-c2ccc(CN3CCCC(NC(=O)Nc4ccccc4)C3)cc2)c1 (stereo not given) | inactive | 12.6 µM (active) | – | inactive | – | – | –
COc1ccc(C2N(Cc3ccccc3)C(=O)c3ccccc3N2C)cc1COc1ccc(NC(C)=O)cc1 (stereo not given) | inactive | 10.1 µM (active) | – | – | inactive | – | –
CCOc1ccc(NC(=O)CSc2nc3ccccc3nc2N2CCOCC2)cc1 | inactive | inactive | – | – | – | inactive | –
Cc1ccc2nc3sc(C(=O)N4CCN(C)CC4)cc3cc2c1 | inactive | – | 22.5 µM (active) | 10.1 µM (active) | – | – | inactive
